These results are taken from PubChem BioAssay (NCI).

Assay in all cases: NCI-60 one-dose screen, 48 h (100 = growth as untreated, 0 = no growth, -100 = all killed)
Common to all, as to conditions: 10 µM unless noted

Test [1] deals with EKVX NSCLC.
The subject of test [2] is SN12C renal.
Test [3] relates to UO-31 renal.
Test [4] concerns ACHN renal.
Test [5] concerns CAKI-1 renal.
Test [6] has as its system MOLT-4 leukemia.
Test [7] concerns SR leukemia.
The subject of test [8] is A498 renal.
In test [9] the test system is CCRF-CEM leukemia.
Test [10] concerns TK-10 renal.

Structures are written as SMILES. About 83,000 compounds went through this panel and 20% of them were active in at least one assay; those are over-represented in the sample as a whole.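 Treatment: one concentration, 48 hours, 96-well format. Scoring: percent growth, with anything below 10 considered active.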 Values without a mark were called inactive. Active and inactive are the calls of the source.

`O=C(/C=C/c1ccccc1)CC(c1ccccc1)N1CCOCC1` (stereo not drawn): the growth in test [1] was 117%; in test [2], 94.5%; in test [3], 61.3%; in test [4], 87.8%; in test [5], 103%; in [6], 78.4%. In addition, the growth in [7] is -7.57% (active).

Turning to `Cc1ccc(C(=O)Nc2ccc(Cl)cc2C(=O)NCc2ccccc2)cc1`, the growth was 80.3% in test [1]; 97.7% in [2]; 76.5% in test [3]; 86.4% in test [4]; 77.7% in [5]; 79.2% in [8]. Moreover, the growth in test [9] was 73.9%; in test [6], 51.4%; in [7], 37.1%.

As to `O=C1CCCN1C1CCN(Cc2cc3ccccc3[nH]c2=O)c2ccccc21` (stereo not drawn), the growth in test [1] is 79%; in [2], 88.3%; in test [3] it was 52.5%; in [4], 89.1%; in test [5], 79.3%; in [8], 111%. The growth in test [9] is 76.4%; in [6], 68.7%; in test [7] it was 73.1%.

As for `COc1ccc(-c2cncn2-c2ccc(-c3nc4cc(OC)c(OC)c(OC)c4s3)cc2)cc1N`, the growth was 58.4% in [1]; 72.4% in [2]; 16.1% in test [3]; 59.6% in test [4]; 30.4% in test [5]; 45.9% in test [9]. For the same molecule, the growth in [6] is 40%; in [7] it was 43.4%.

Consider `CC(=O)c1cc(C(=O)c2ccc3c(c2)Sc2ccccc2N3)c2c(C)cc(C)cn12`, for which the growth in test [1] is 34.3%; in [2], 20.7%; in test [3], 22.5%; in [4] it was 12.2%; in test [5], 9.64% (active); in [8] it was -27.3% (active). Also, the growth in test [6] is 19.2%; in test [7] it was 5.45% (active).

As for `OCc1nnn(-c2ccccc2)c1CO`, the growth in test [1] is 121%; in test [2], 102%; in test [10] it was 121%; in test [4], 107%; in [5] it was 111%; in test [8], 101%. Besides, the growth was 102% in test [9], 106% in test [6] and 104% in [7].

For `O=Nc1ccc(O)c(=O)cc1`, the growth was 72.5% in test [1]; 14.3% in [2]; -36% (active) in test [3]; 1.32% (active) in [4]; -7.71% (active) in test [5]; 145% in test [8]. In addition, the growth was 14% in [6] and 2.22% (active) in [7].

As to `c1cnc2ccc3ncccc3c2c1`, the growth is 101% in [1]; 101% in test [2]; 127% in test [10]; 82.1% in [4]; 90.3% in test [5]; 96.5% in [8]. The growth is 98.9% in test [9], 106% in test [6] and 82% in test [7].

For `CCCCCCCCCCC[C@@H](C[C@H]1OC(=O)[C@H]1CCCCCC)OC(=O)[C@@H](CC(C)C)NC=O`, the growth in test [1] is 95.6%; in [2] it was 43.9%; in test [10], 94.7%; in [4], 62.7%; in [5] it was 54.7%; in test [8], 84.5%. The results for the growth in [9] and in test [6] were 27.6% and 13.1%, respectively.

With `O=C1CN(CO)C(=O)CN1CO`, the growth in test [1] was 114%; in [2], 99.3%; in [10] it was 124%; in test [4] it was 97.6%; in [5] it was 94.8%; in test [8] it was 94%. For the same molecule, the growth was 92.8% in [9] and 105% in test [6].

As to `c1csc([C@@H]2C[C@@H]3Cc4ccc5ccccc5c4N2O3)c1`, the growth in test [1] is 78.8%; in [2] it was 94.3%; in test [10], 88.7%; in test [4] it was 107%; in test [5], 82.2%; in test [8] it was 79.8%. Besides, the growth in test [9] is 75.8%; in test [6] it was 78.3%; in [7], 95.1%.

For the molecule `O=C(C(Br)Br)C(Br)C(Br)c1ccccc1` (stereo not drawn), the growth in test [1] was 117%; in [2], 93.7%; in [3], 17.8%; in [4], 6.67% (active); in test [5], 72.7%; in test [8], 101%. Moreover, the values for the growth in test [9], in test [6] and in [7] were 14.8%, 27.7% and 19.3%, respectively.

For the molecule `COc1cc(C2NC(c3ccc(Cl)cc3)C(C)/C(=N/NC(N)=S)C2C)cc(OC)c1OC` (stereo not drawn), the growth in test [1] is 107%; in [2] it was 94.7%; in test [3] it was 76.7%; in test [4] it was 93.2%; in test [5], 51.1%; in test [8], 129%. The growth in test [9] was 89.8%; in [6] it was 70.7%; in test [7] it was 98.6%.

`CCN(CC)CCCCNc1c2ccccc2[n+](C)c2c1[nH]c1ccccc12`: the growth in test [1] was -20.3% (active); in test [2], -2.39% (active); in [10], -12.1% (active); in [4], 27.9%; in test [5], 81%; in test [8], -11.8% (active). Also, the growth is -33.1% (active) in [9], -4.88% (active) in test [6] and -37.3% (active) in test [7].

As for `COc1ccc2nc(NC(=O)c3cc(-c4ccc(F)cc4)n4nc(-c5ccccc5)cc4n3)sc2c1`, the growth in test [1] was 79.5%; in test [2] it was 88.6%; in test [10], 134%; in test [4], 67.5%; in [5] it was 77.5%; in test [8] it was 83.4%. The growth is 64.1% in test [9], 96.1% in [6] and 77.5% in test [7].
